Assay outcomes as filed in PubChem BioAssay.
This is a sample that favours compounds with a hit; in the whole collection about 13% have one here.
HCV inh = qHTS Assay for Inhibitors of Hepatitis C Virus (HCV); Huh7.5.1 HCVcc-Cre infection, luciferase reporter, 44 h; Potency, µM (highest dose often 41.8 µM), for the others: top-dose activity change, negative = inhibition, hits mostly inhibitors; 3.4% of 340,000 active; active means well fitted inhibition curve with a large enough effect; inconclusive means small, poorly fitted or top-dose-only effect, or another doubt; inactive means no such curve, though single readings can be large or run the other way; further: potency means the concentration at half of the fitted maximal effect; on the % scale 0 is the no-effect control and ±100 the full control effect
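Antiviral activity was scored by luciferase reporter output from cells infected with HCVcc-Cre (~0.5 moi) in presence of compound, 44 h infection period, cells seeded 1,000/well 4 h prior.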
Marburg entry inh = qHTS for inhibitors of binding or entry into cells for Marburg Virus; 1.8% of 300,000 active; Potency, µM (highest dose often 37.8 µM), for inactives: top-dose activity change, negative = inhibition, most hits filed as inhibitors; Marburg virus pseudotyped entry inhibition, cell reporter; calls by dose curve; tested in HEK293 cells; further: potency means the concentration at half of the fitted maximal effect; on the % scale 0 is the no-effect control and ±100 the full control effect
FMDV antiviral = High Throughput Screening for Foot and Mouth Disease Virus Antivirals. FMDV antiviral cell-based qHTS. Potency, µM (highest dose often 57.9 µM), for inactives: at the highest dose activity change, negative = inhibition, most hits filed as inhibitors. 1.2% of 410,000 active. AID 1159524, 2015; calls by dose curve; tested in HEK293T cells; further: read-out not given here; potency means the concentration at half of the fitted maximal effect; on the % scale 0 is the no-effect control and ±100 the full control effect; nearly all actives have a fitted effect of over 45% in size
Cycloheximide cs = Cycloheximide Counterscreen for Small Molecule Inhibitors of Shiga Toxin; 12% of 300,000 active; max response, %; cell reporter, cycloheximide protein synthesis inhibition counterscreen; AID 2314, 2010; in the data active means max response mostly above about 13%, no sharp cut-off; inactive means mostly below about 14%; further: read at 38.3 µM for the half of the compounds with a filed dose; 0% is about no effect
LASV entry inh = qHTS for Inhibitors of binding or entry into cells for Lassa Virus | Lassa virus pseudotype entry inhibition, cell reporter | Potency, µM (titrated, usually from 37.9 µM), for the others: at the top dose activity change, negative = inhibition, hits mostly inhibitors | AID 540256, 2011 | 1.2% of 300,000 active; calls by dose curve; tested in HEK293 cells; further: potency means the concentration at half of the fitted maximal effect; on the % scale 0 is the no-effect control and ±100 the full control effect; nearly all actives have a fitted effect of over 50% in size
Shiga inhibitor = A qHTS for Small Molecule Inhibitors of Shiga Toxin; 9.2% of 290,000 active; AID 2315, 2010; Vero cells, Shiga toxin protein synthesis inhibition reporter; inhibition, % at 38.7 µM; in the data active means inhibition mostly above about 28%, no sharp cut-off; inactive means mostly below about 43%; further: 0% is about no effect
* marks the source's active call; other numbers are inactive results; ? = inconclusive; nt = not tested or not shown; ! = not confirmed by another sample; [ ] = remark or other dose.

SMILES | HCV inh | Marburg entry inh | FMDV antiviral | Cycloheximide cs | LASV entry inh | Shiga inhibitor
O=c1cc(-c2ccccc2)ss1 | -0.8% | -2.0%[46.1 µM] | -4.6% | nt | 26.6%[46.1 µM] | nt
NNC(=O)c1cc2ccccc2[nH]1 | -10.6% | ? | -6.1% | 4.6 | ? | 10.7
CCN1C(=O)/C(=C/c2ccc(C)o2)N(C)C1=S | 1.7% | 6.1% | 26.3% | 16.3* | 0.3% | 10.6
CCn1nc(NC(=O)c2ccccc2)c2cc3cccc(C)c3nc21 | 25.1µM* | ? | -18.3% | -1.6 | ? | 13.3
O=C1C=C(Nc2cccc(Cl)c2)CC(c2ccco2)C1 (centres undefined) | -16.9% | -13.3% | nt | 1.2 | 2.5% | -11.7
COC(=O)c1ccccc1SCC(=O)Nc1ccc(N2CCOCC2)cc1 | 5.6% | -22.5% | 30.0% | 37.4* | ? | 54.6*
COCC(=O)N1CCC(Oc2ccc(C(=O)NCc3cc(C)no3)cc2)CC1 | 9.7% | nt | 0.8% | -0.6 | nt | 7.2
COc1ccccc1Nc1nc(C2(C)CCC(=O)O2)cs1 (centres undefined) | -9.5% | ? | 8.8% | 52.4* | ? | 62.1*
Cc1cccc(N2C(=O)c3cccc4c(N)ccc(c34)C2=O)c1 | 10µM* | ? | -0.9% | -3.9 | ? | -12.6
C=CC[C@@H](CC(=O)N(CCO)Cc1ccccc1)C(=O)N[C@H](COC(=O)[C@@H](CC=C)CC(=O)OC(C)(C)C)Cc1c[nH]c2ccccc12 | 11.2µM* | nt | ? | nt | nt | nt
COc1ccc(-n2c(CNC(=O)c3cccs3)n[nH]c2=S)cc1 | 1.2% | -3.4%[14.2 µM] | -8.0% | -4.5 | 15.4% | -10.4
CN(C)CCCNS(=O)(=O)c1ccc(NC2CCCCCC2)c([N+](=O)[O-])c1 | 5.62µM* | ? | -26.2% | -4.8 | -1.7%[46.1 µM] | 1.1
CC1CCN(c2ncnc3ccccc23)CC1 | 11.2µM* | -0.9% | ? | 16.5 | -0.2% | -14.3
O=C(O)Cc1sc(-c2ccc(Cl)cc2)nc1-c1ccccc1 | 8.3% | 5.9% | -2.1% | -1.1 | 3.1% | -14.2
c1ccc(-c2ccccc2OCCCN2CCCCCC2)cc1 | ? | nt | -15.1% | -2.5 | nt | -12.1
Cn1cnc(S(=O)(=O)N2CCCC(C(=O)NCc3ccc(Cl)cc3)C2)c1 (centres undefined) | nt | nt | 0.0% | nt | -2.2%[46.1 µM] | nt
COc1ccc(-c2csc(NC(=O)c3ccccc3NS(=O)(=O)c3ccc(C)cc3)n2)cc1 | 5.01µM* | 12.6µM* | ? | 0.8 | ? | -15.6
Cc1ccc(C(CNS(=O)(=O)c2ccc([N+](=O)[O-])cc2)N2CCN(C)CC2)cc1 (centres undefined) | 11.2µM* | ? | 0.0% | nt | ? | nt
O=C1C=CC(=O)C(CNc2ccc(C(=O)OCc3ccccc3)cc2)=C1 | 10µM* | ? | 0.0% | nt | 11.2µM* | nt
COC1=C/C(=C/c2c(N)n3nc(-c4ccc(C)cc4)sc3nc2=O)C=CC1=O | 8.3% | ? | 18.3% | 54.5* | 18.4%[46.1 µM] | 76.2*
CC(=O)c1ccc2c(c1)N(CCCN(C)C)c1ccccc1S2 | ? | nt | -26.1% | nt | nt | nt
CCc1ccc(-c2nc(CS(=O)CC(=O)NCc3cccnc3)c(C)o2)cc1 (centres undefined) | 1.9% | 27.1% | 3.8% | 17.6* | 11.3% | 16.5
O=C(NCC1CC1)Nc1ccccc1F | -1.8% | ? | 6.8% | 2.4 | 2.6%[46.1 µM] | 29.0
CC(NC(=O)COC(=O)CC(c1ccccc1)c1ccccc1)c1ccccc1 (centres undefined) | -17.9% | 3.1% | -17.0% | -1.7 | ? | -10.4
Oc1ccc(/C=N/Nc2ccc(Cl)nn2)cc1O | -9.6% | nt | 28.2% | 39.2* | nt | 35.9
SMILES | HCV inh | Marburg entry inh | FMDV antiviral | Cycloheximide cs | LASV entry inh | Shiga inhibitor
O=C(NCCNC(=O)c1cc(OCC(F)(F)F)ccc1OCC(F)(F)F)Nc1ccc(Cl)cc1 | 8.4% | 12.9% | -8.3% | 28.1* | ? | 38.6
O=C1c2cccc3cccc(c23)C(c2nc3ccccc3[nH]2)N1C1CC1 (centres undefined) | nt | nt | -19.9% | nt | nt | nt
CSC1=NCCN1S(=O)(=O)c1ccc2ccccc2c1 | -10.6% | nt | -4.2% | -4.4 | nt | 28.2
Cc1ccc(C(=O)N/N=C/C2=Cc3ccccc3OC2C)cc1 (centres undefined) | ? | -23.3% | 3.7% | 9.9 | ? | 11.4
Cc1cc(C(=O)N/N=C/C=C/c2ccccc2)c(C)o1 | -10.3% | -1.4% | -8.4% | 12.9 | 1.7% | -8.8
CCn1c(SCC(=O)NCCc2ccccc2)nnc1-c1cccs1 | -4.9% | 0.2% | -7.5% | -1.4 | -2.5% | 10.9
CC(C)n1ncc2c(C(=O)Nc3ccc(S(N)(=O)=O)cc3)cc(C3CC3)nc21 | -25.5% | nt | ? | nt | nt | nt
